High-throughput results deposited in PubChem BioAssay by National Center for Advancing Translational Sciences (NCATS).
IL-1B inflam inh: inhibitors of inflammasome signaling (IL-1 beta secretion). actives 4.7% (n = 360,000). activity change, % at 57.5 µM. AID 743279. THP-1 LPS/ATP IL-1B secretion, AlphaLISA, 16 h; hits give low values; in the data active = activity change below about -50%; inconclusive = mostly about -30% to -49%
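Secreted IL-1B measured by AlphaLISA bead assay after 16 h compound exposure of THP-1 cells; compounds (final up to 57.5 uM) added 1 h before LPS (250 ng/mL) and ATP (1.25 mM) stimulation; lower signal means less secretion.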
TDP1 cell CPT: DT40-hTDP1 cell growth loss with CPT; chicken DT40 Tdp1-/-;hTDP1 cells + 20 nM CPT, ATP luminescence, 48 h; Potency, µM (doses to about 46.2 µM), inactives show at the highest dose activity change, negative = growth inhibition, hits mostly inhibitors; actives 12% (n = 420,000); also: potency is read from the fitted curve at half-maximal effect; nearly all actives have a fitted effect of over 55% in size
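Chicken DT40 Tdp1-/- cells complemented with human TDP1, 400 cells/well, exposed to compounds plus 20 nM camptothecin for at least 48 h at 37 C; viability read as ATP content by CellTiter-Glo luminescence.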
Gal4-VP16 FLuc: Gal4-VP16 reporter inhibition counter-screen; Drosophila S2 Gal4-VP16 UAS-luciferase, luminescence, 20 h; Potency, µM (highest dose often 53.6 µM), for the others: at the highest dose activity, negative = inhibition, hits mostly inhibitors; AID 2546; actives 3.5% (n = 310,000);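 also: Gal4-VP16 expression switched on by copper sulfate through the metallothionein promoter; potency is read from the fitted curve at half-maximal effect; nearly all actives have a fitted effect of over 50% in size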
LDHA block: inhibitors of human lactate dehydrogenase A; activity change, % (values are at about 110 or 230 µM); purified LDHA, NADH/diaphorase-resazurin fluorescence; hits give low values; actives 0.15% (n = 480,000); P00338; in the data active = activity change below about -30%; inconclusive = mostly about -25% to -30%;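 also: plate controls were DMSO wells for no effect and wells without enzyme for full effect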
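Resorufin fluorescence (ex540/em590), read at 0 and 20 min after diaphorase/resazurin addition, reports the NADH left after a 5 min room-temperature reaction of 2 nM human LDH5 with 0.06 mM NADH and 0.2 mM pyruvate.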
TDP1 cell noCPT: qHTS for Inhibitors of human tyrosyl-DNA phosphodiesterase 1 (TDP1): qHTS in cells in absence of CPT; DT40 Tdp1-/- hTDP1 cells, no CPT, ATP luminescence, 48 h; Potency, µM (highest dose often 46.2 µM), without a hit: at the top dose activity change, negative = growth inhibition, most hits filed as inhibitors; actives 15% (n = 420,000); also: potency is read from the fitted curve at half-maximal effect; nearly all actives have a fitted effect of over 55% in size
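Compound effects on proliferation are scored in DT40 Tdp1-/-;hTDP1 cells in the absence of CPT. ATP levels (CellTiter-Glo luminescence) are recorded after a ≥48 hr, 37 °C incubation.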
RORg inh: blocks mouse ROR gamma transcriptional activity; Potency, µM (doses to about 53.6 µM), inactives show at the highest dose activity change, negative = inhibition, hits mostly inhibitors; Drosophila S2 Gal4-RORgamma UAS-luciferase reporter, 20 h; AID 2551; actives 5.4% (n = 310,000); also: potency is read from the fitted curve at half-maximal effect; nearly all actives have a fitted effect of over 60% in size
Target sequence (P51450 whole entry, looked up, the tested form may be a part): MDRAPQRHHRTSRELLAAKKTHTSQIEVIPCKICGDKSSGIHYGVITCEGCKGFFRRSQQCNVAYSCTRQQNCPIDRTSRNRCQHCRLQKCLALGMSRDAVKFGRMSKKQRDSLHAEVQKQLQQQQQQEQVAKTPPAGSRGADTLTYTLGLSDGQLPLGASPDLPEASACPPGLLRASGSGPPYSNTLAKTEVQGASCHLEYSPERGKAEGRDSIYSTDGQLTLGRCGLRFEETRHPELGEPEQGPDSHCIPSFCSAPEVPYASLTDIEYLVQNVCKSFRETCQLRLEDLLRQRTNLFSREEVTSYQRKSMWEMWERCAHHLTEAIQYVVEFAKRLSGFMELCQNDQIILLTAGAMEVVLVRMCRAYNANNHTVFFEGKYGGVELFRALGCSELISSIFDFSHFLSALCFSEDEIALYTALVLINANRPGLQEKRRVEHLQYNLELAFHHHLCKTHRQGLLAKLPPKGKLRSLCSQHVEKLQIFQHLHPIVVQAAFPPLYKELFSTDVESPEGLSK
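Drosophila S2 cells stably expressing Gal4-DBD/mouse RORγ fusion under metallothionein promoter plus UAS-luciferase; compound 1 h, then 700 uM CuSO4 induction for 20 h at ambient temperature; inhibition read as reduced luminescence.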
Starred values were filed as active, the others as inactive; ? = inconclusive; · = not tested or not shown. In the library only some 18% were active in any assay of this set; here they are far more common. Unless noted, calls follow the shape of the dose curve; as a rule, active = well fitted curve in the direction sought with a large enough effect; inconclusive = small, poorly fitted or top-dose-only effect, or another doubt; inactive = no such curve, though single readings can be large; an effect the other way counts as inactive or inconclusive. Unless noted, % is scaled to controls: 0 for no effect and ±100 for the full control effect.

SMILES	IL-1B inflam inh	TDP1 cell CPT	Gal4-VP16 FLuc	LDHA block	TDP1 cell noCPT	RORg inh
CC(C)=CCC/C(C)=C/CNC(=O)C[C@H]1C[C@H](C(=O)N(C(C)C)C(C)C)[C@@]2(C)c3[nH]c4cc(-c5ccco5)ccc4c3CCN2C1=O	-65.2*	?	·	4.5	?	·
Cc1nc(NC(C)C)sc1C(=O)NCCc1ccccc1	·	·	·	-0.6	·	·
O=C(O)C1CC(=O)N(C2CC2)C1c1ccccc1 (stereo unspecified)	·	·	·	1.0	·	·
Cc1ccc(C)c(S(=O)(=O)N2CCN(C(=O)c3ccccc3Cc3ccccc3)CC2)c1	-58.8*	10.8%	·	-6.2	?	·
CCCC1=C(C(=O)OCC)C(/C=C/c2ccccc2)n2ncnc2N1 (stereo unspecified)	4.4	15.8µM*	-2.9%	-3.3	12.6µM*	20µM*
c1ccc2c(Nc3nc(N4CCOCC4)c4ccccc4n3)cccc2c1	-109.4*	13µM*	?	8.5	23.1µM*	-13.4%
CC(C)C(=O)NCCNC(=O)NC(CN(C)C)c1ccccc1 (stereo unspecified)	·	·	·	1.8	·	·
Cn1nc(C(=O)N2CCN(c3cccc(Cl)c3)CC2)c2ccccc2c1=O	·	·	·	7.3	·	·
CCCCNC(=S)Nc1cc(S(=O)(=O)N2CCCCC2)ccc1C	1.5	-1.3%	10µM*	-16.3	1.0%	5.62µM*
O=C(COc1ccc2oc3c(c2c1)CCCC3)OCC(=O)c1ccc2c(c1)OCO2	·	·	·	6.0	·	·
O=C(COc1ccc(Cl)cc1)NCc1ccc(-c2nn3cnnc3s2)cc1	·	·	·	9.5	·	·
Cc1nn(-c2ccccc2)c(-n2cccc2)c1C(=O)NCCCN1CCN(c2ccccc2F)CC1	·	16.4µM*	·	-3.4	18.4µM*	·
CCc1ccc(-n2nc(C)c3c(C(=O)Nc4cc(C)ccc4C)cc(C)nc32)cc1	·	?	·	-4.9	?	·
CCCn1nc(C(=O)Nc2ccc(C(C)(C)C)cc2)c2ccccc2c1=O	·	·	·	4.9	·	·
CCOCCCn1c(=S)[nH]c2cc(C(=O)N3CCN(c4ccccc4)CC3)ccc2c1=O	28.5	?	?	-0.9	-11.8%	12.6µM*
N#Cc1ccc(CSc2nnc3c(Cl)cc(C(F)(F)F)cn23)cc1	·	·	·	6.5	·	·
Cc1nc2nc(N)nn2c(C)c1CC(=O)NC(C)C	·	·	·	3.5	·	·
Cc1cc(C)nc(/N=C(\N)Nc2ccc3c(c2)OCCO3)n1	-77.7*	20.6µM*	-6.9%	2.4	?	12.5%
CCOC(=O)c1ccc(S(=O)(=O)Nc2ccccc2-c2nnn(CC)n2)cc1	-15.7	14.6µM*	?	0.9	9.2µM*	-25.5%
O=C(O)CC/C(=N/Nc1ncc(C(F)(F)F)cc1Cl)C(=O)O	30.0	-4.8%	?	6.9	2.6%	12.6µM*
Cn1c(=O)cc(OCC(=O)NCCCN2CCN(c3ccccc3F)CC2)c2ccccc21	-6.0	?	-0.1%	0.2	?	-3.3%
CCN(CC)CC#CCOC(=O)C(O)(c1ccccc1)C1CCCCC1 (stereo unspecified)	-22.6	20.6µM*	-10.0%	-1.3	8.2µM*	-7.1%
CONC(=O)Cc1csc(NC(=O)c2ccccc2)n1	·	·	·	0.6	·	·
N#Cc1cccc(C(=O)C(=O)N2CCC(Cc3ccccc3)CC2)c1	11.3	?	·	-0.5	?	·
O=c1c(O)c(-c2ccc(O)cc2)oc2cc(O)ccc12	·	26.6µM*	-9.9%	·	29.9µM*	-7.5%
SMILES	IL-1B inflam inh	TDP1 cell CPT	Gal4-VP16 FLuc	LDHA block	TDP1 cell noCPT	RORg inh
COc1cc(NC(=O)c2ccc(F)cc2)c(OC)cc1Cl	6.6	-24.1%	3.2%	6.5	-7.6%	?
CCN(CC)CCn1c(SCC(=O)Nc2cccc(OC)c2)nc2c(sc3ccccc32)c1=O	-78.6*	18.4µM*	?	-1.0	4.61µM*	8.3%
N#C/C(=C/c1ccccc1OCC(=O)O)C(=O)Nc1ccc(N2CCOCC2)cc1	·	·	·	6.4	·	·
Cc1ccccc1Nc1nnc(-c2ccc(C)c(S(=O)(=O)NCC3CCCO3)c2)c2ccccc12 (stereo unspecified)	·	?	·	-4.2	13µM*	·
Cc1ccccc1NC(=O)c1c(NC(=O)C(F)(F)F)sc2c1CCCCC2	·	3.66µM*	·	4.3	2.91µM*	·
Oc1ccc(C=NNC(=S)Nc2ccc(F)cc2)c(O)c1	144.7	-104.2%	·	-0.4	?	·
COc1ccc(S(=O)(=O)N=Nc2c(O)[nH]c3ccccc23)cc1	17.9	-4.0%	3.0%	-4.3	2.0%	19.2%
C[C@H](CO)N1C[C@H](C)[C@@H](CN(C)S(=O)(=O)c2cccs2)Oc2ccc(NC(=O)NC3CCCCC3)cc2C1=O	-26.2	?	·	-0.4	?	·
COc1ccc([N+](=O)[O-])cc1NCC(=O)Nc1cc(S(=O)(=O)N2CCCCC2)ccc1C	-0.5	14.6µM*	·	-1.6	23.1µM*	·
COc1ccc(Nc2nnc(SC(C(=O)Nc3ccc(OC)c(Cl)c3)c3ccccc3)s2)cc1 (stereo unspecified)	-9.7	23.1µM*	28.9%	-1.6	13µM*	43.9%
